Experimental data as given in PubChem BioAssay AID1878 (Sanford-Burnham Center for Chemical Genomics, 2009).
About 200 (20%) of roughly 1,000 compounds were called active. Only a sample is shown. Measured potencies and affinities stand elsewhere. Unmarked numbers belong to inactive results. Cut-off read from the data, not from the text of the source: active = inhibition above about 55%; inactive = the rest.

The compounds below were run against Dual specificity protein phosphatase 3 (Homo sapiens) (UniProt P51452) (assay: VHR1 phosphatase inhibitors, biochemical (AID 1878)). Conditions: recombinant VHR phosphatase, fluorogenic substrate; at 13.3 µM; hits give high values.
Dual specificity protein phosphatase 3 (Homo sapiens), sequence (P51452 whole entry, looked up): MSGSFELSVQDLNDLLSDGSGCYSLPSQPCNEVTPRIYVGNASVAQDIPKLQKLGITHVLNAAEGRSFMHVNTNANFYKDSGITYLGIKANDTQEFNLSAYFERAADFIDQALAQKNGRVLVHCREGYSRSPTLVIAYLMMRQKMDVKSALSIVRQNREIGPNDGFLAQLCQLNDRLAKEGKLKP

| SMILES | inhibition |
| --- | --- |
| COc1cccc(C(N)=O)c1OC(=O)Cc1ccccc1F | -0.1% |
| O=C(NCCCN1CCCCC1)c1ccc(CS(=O)c2ccc(Cl)cc2)o1 (configuration not stated) | -3.5% |
| COc1cc(/C=N/n2c(C)nc3ccccc3c2=O)ccc1O | 16.3% |
| c1ccc(-c2nnsc2-c2ccccc2)cc1 | -7.8% |
| COc1ccc(OC)c(-c2csc(NC(=O)Cc3ccc(F)cc3)n2)c1 | 0.5% |
| Cc1cc(O)c(C=Nc2ccc(N3CCOCC3)cc2)c(C)c1Cl | 0.1% |
| NC(=S)N=Nc1ccc(NN=C(N)N)cc1 | 40.2% |
| Cc1ccc(OCCCCN2CCCCC2)cc1 | 6.5% |
| O=S(=O)(NCCc1csc(-c2cccnc2)n1)c1ccc(F)cc1 | -3.7% |
| CC1=C(C(=O)Nc2cccc(C(=O)N3CCC(C(N)=O)CC3)c2)SCCO1 | 4.8% |
| COC(=O)C1=NN(C(=O)c2ccccc2)C(O)(c2ccc([N+](=O)[O-])cc2)C1 (configuration not stated) | -7.4% |
| CC(=O)N1c2ccc(S(=O)(=O)N(C)CC(=O)Nc3cccc(C)c3)cc2CC1C (configuration not stated) | -2.3% |
| N#C/C(=C\c1ccc(OCc2ccc(Cl)cc2)cc1)C(=O)Nc1cccc(C(=O)O)c1 | 84.9% (active) |
| CCCOc1ccc(Cn2c(=O)oc3ccc(C)cc32)cc1 | 7.7% |
| COc1cccc(N2CCN(c3ccc4nnc(CCC(=O)Nc5ccc(F)cc5F)n4n3)CC2)c1 | 6.6% |
| CC(=O)c1ccc(OCC(=O)N2CCCC(Nc3ccc(C)c(C)c3)C2)cc1 (configuration not stated) | 3.2% |
| CC(C)(C)c1ccc(O)c(N=Cc2c(O)ccc3ccccc23)c1 | -0.4% |
| COc1ccc(S(=O)(=O)NCC2CCCN(Cc3cn(C)nc3C)C2)cc1 (configuration not stated) | 0.5% |
| COc1ccc2c(c1)c(=O)oc1c(C)c(OCc3cc(C(=O)O)oc3C)ccc12 | 40.3% |
| COc1ccccc1N1CCN(S(=O)(=O)c2ccc3c(c2)CC(C)N3C(C)=O)CC1 (configuration not stated) | 2.4% |
| O=c1c2cnn(-c3ccc(F)cc3)c2ncn1Cc1cccnc1 | -6.2% |
| Cn1c(=O)c2c(ncn2CCOc2ccc(F)cc2)n(C)c1=O | -6.4% |
| NC(=O)c1ccc(NC(=O)CS(=O)(=O)c2cn(CC(=O)N3CCCC3)c3ccccc23)cc1 | -13.4% |
| c1ccc(CCNC2CCCCCC2)cc1 | 14.2% |
| CCC(=O)NC1=C(Nc2ccc(N)cc2)C(=O)c2ccccc2C1=O | -7.2% |
| CN(Cc1ccccc1)C(=O)COC(=O)COc1ccc(C#N)cc1 | -2.2% |
| Cc1ccc(N2CCN(c3ncccc3[N+](=O)[O-])CC2)c(C)c1 | 8.1% |
